# Screening results from PubChem.
# TRPM1 prom inh = reduces MITF-dependent TRPM1 promoter luciferase signal | hit rate 0.83% among 330,000 | inhibition, % at 12.5 µM | SK-MEL-5 TRPM1 promoter luciferase, 24 h;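 active = mean inhibition across replicates of 60% or more, whatever share of single replicates reaches that level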
# Peg3 prom inh = reduces Peg3 promoter-driven luciferase expression in HeLa; HeLa PEG-Prom luciferase reporter, luminescence, overnight; inhibition, % at 20 µM; hit rate 1.7% among 360,000; AID 588405;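 active = inhibition of at least 50% at 20 µM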
# CF NFkB inh = inhibitors of cystic fibrosis induced NF-kB. KKLEB NF-kB-GFP reporter, PAF-induced, GFP fluorescence overnight. inhibition, % at 5 µM. hit rate 0.86% among 360,000;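 active = at least 50% inhibition at 5 µM, scaled per plate between neutral and stimulator controls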;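 note: PAF is a Pseudomonas aeruginosa culture filtrate used as stimulus; plate controls were PAF-stimulated DMSO wells for no effect and unstimulated DMSO wells for full effect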
# KKLEB tox = reduces viability of KKLEB cystic fibrosis airway cells; KKLEB CF airway cells viability, ATPlite luminescence, overnight; stronger effect = lower value; cells stimulated with P. aeruginosa culture filtrate; activity change (cytotoxicity), % at 5 µM; hit rate 0.36% among 360,000; AID 602141;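 active = corrected activity change at or below -50% at 5 µM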
# LMP1 NFkB inh = inhibitors of Epstein-Barr LMP1-induced NF-kappaB reporter; inhibition, % at 12.5 µM; AID 504558; LMP1-induced NF-kappaB luciferase reporter cells, luminescence; hit rate 0.69% among 350,000; in the data active = inhibition above about 41%;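 note: 0% = neutral control wells and 100% = reference inhibitor control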
# Shn3 inh set2 = inhibitors of Schnurri-3 3'UTR reporter in osteoblasts; Clone20 osteoblast Shn3 3'UTR firefly luciferase, 24 h; inhibition, % at 12.5 µM; AID 588674; hit rate 0.52% among 360,000;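 active = mean inhibition of at least 75% with every replicate also reaching 75%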;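 note: 0% = median of neutral control wells and 100% = pilot-screen positive control compound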
# The depositor's hits bear a star; nt = no result given. The list is not random: actives were taken first. Their share in the collection is about 2.9%.
SMILES,TRPM1 prom inh,Peg3 prom inh,CF NFkB inh,KKLEB tox,LMP1 NFkB inh,Shn3 inh set2
CCCCC[C@H](O)/C=C/[C@H]1CCC(=O)[C@@H]1CCCCCCC(=O)N1CCCCC1CO (some centres undefined),13,63*,37,4,10,28
Clc1ccc(NN(Cc2ccncc2)c2ccc(Cl)cc2)cc1,nt,-28,-8,-9,5,-4
CCN(C[C@H]1N[C@@](Cc2ccccc2)(C(=O)OC)[C@H]2C(=O)N(C)C(=O)[C@@H]12)C(=O)COc1ccccc1,0,13,-33,25,1,-4
COC(=O)c1ccc(C(=O)OC)c(NC(=O)CN2CCN(c3ccccc3OC)CC2)c1,10,52*,-9,16,15,18
Brc1ccc(-c2csc(N3CCCCCC3)n2)cc1,-33,-168,8,17,46*,-4
Nc1ccn([C@@H]2O[C@H](C(=O)N[C@H](CO)c3ccccc3)[C@@H](O)[C@H]2O)c(=O)n1,nt,10,-7,3,nt,-11
CCC(C)C(NC(=O)CCC(=O)OCC(=O)[C@@]1(O)CCC2[C@@H]3CCC4=CC(=O)C=C[C@]4(C)C3[C@@H](O)C[C@@]21C)C(=O)O (some centres undefined),-14,11,74*,27,7,5
CC(C)c1nc2sc3c(NCc4ccco4)ncnc3c2c2c1COC(C)(C)C2,-1,27,78*,-66*,0,19
O=C(/C=C/c1ccccc1)CC(O)(c1ccccc1)C(F)(F)C(F)F (centres undefined),19,101*,23,-34,-2,25
C[C@H](NC(=O)C1CCN(S(=O)(=O)c2ccccc2)CC1)C(=O)NC1CC1,nt,9,-2,-1,-5,-10
CC(C)(C)NC(=O)C(c1ccncc1)N(Cc1cccs1)C(=O)Cn1nnc(-c2cccs2)n1 (centres undefined),13,63*,5,-4,10,4
COc1ccc(CCNc2ncnc3sccc23)cc1OC,23,-11,-27,-7,9,91*
C#CCCc1ccccc1/C=[N+](/C)[O-],65*,-20,-16,3,3,5
CSC[C@H]1CN(CCc2ccccc2)C(=O)[C@@H]1CC(=O)Nc1ccccc1,nt,-4,-2,-7,-4,-1
CC/C(=N/NC(=O)c1ccc(Br)cc1)c1ccc(OCCN2CCOCC2)cc1,9,-5,2,4,0,0
CCN(CC)CCCNC(=O)C(C)n1nc(C)c2sc3ccccc3c2c1=O (centres undefined),-6,-28,14,-5,-2,6
COc1ccc(-c2cc3c(=O)n(CC(=O)NCCCN4CCC(N5CCCCC5)CC4)nc(C)n3n2)cc1,72*,6,-10,18,-2,-19
O=C(CSc1nnnn1-c1ccccc1)Nc1nsc(-c2ccc(Cl)cc2)n1,5,-70,21,-8,76*,53
CCOC(=O)c1c(C2CC2)csc1NC(=O)COC(=O)c1cnc(Cl)c(Cl)c1,9,102*,-3,6,2,-17
CC(C)CNC(=O)[C@H]1N2C(=O)c3ccccc3C2SC1(C)C (some centres undefined),7,11,-11,1,-2,-11
CC1CN(C(=O)COC(=O)[C@@H](NC(=O)c2ccccc2Cl)C(C)C)CC(C)O1 (some centres undefined),nt,-6,14,10,-5,8
CCN(CC)S(=O)(=O)c1ccc(-c2nnc(SCC(=O)N3CCc4ccccc43)o2)cc1,24,52*,1,-14,-41,41
Cc1ccccc1N(C(=O)c1snc(C(N)=O)c1N)C(C(=O)NC1CCCCC1)c1ccc(O)cc1 (centres undefined),-5,44,-7,1,41*,31
COc1ccc(NC(=O)c2cc(C3CCCCN3S(=O)(=O)c3cn(C)cn3)on2)c(C)c1 (centres undefined),nt,-13,-33,14,nt,-1
COc1cc2c(OC(C)=O)c3c(c(-c4ccc5c(c4)OCO5)c2cc1OC)C(=O)OC3,nt,78*,17,-35,-75,81
SMILES,TRPM1 prom inh,Peg3 prom inh,CF NFkB inh,KKLEB tox,LMP1 NFkB inh,Shn3 inh set2
O=C(Nc1ccc(Cl)c([N+](=O)[O-])c1)C(Sc1ccccc1)c1ccccc1 (centres undefined),-4,53*,50,-8,21,47
COc1cc(NC(=O)C2CC(c3ccccc3O)=NO2)cc(OC)c1OC (centres undefined),nt,14,-10,-4,8,1
COC(=O)c1c(N)sc(C(=O)N2CCOCC2)c1C,6,-3,10,-2,-4,3
CN1C(=O)C(Cl)(Cl)C(=O)c2ccccc21,10,8,53*,-12,-5,-7
O=C(c1ccc(CSc2ccc(Cl)cc2)o1)N1CCOCC1,nt,-55,25,-2,nt,-1
Cc1cccc(N2CCN(C(=O)Cn3nc(Cc4ccncc4)c4ccccc4c3=O)CC2)c1C,2,-1,-24,5,91*,5
O=C(OCC(=O)c1c[nH]c2ccccc12)c1ccc(F)c(S(=O)(=O)N2CCOCC2)c1,nt,1,7,-10,-10,26
Cc1ccc(C(=O)N2C(=S)C(c3ccc(F)cc3)=NC23CCN(C)CC3)cc1,51,90*,-1,-2,18,75
CC(C)c1ccc(OCc2cccc(C(=O)N/N=C/c3cccnc3)c2)cc1,2,-138,-37,-10,63*,20
O=C(CN1CCN(c2ccccc2O)CC1)Nc1ccccc1C(=O)NCCc1ccccc1,-31,-19,-3,-9,-8,-9
COc1ccc(-c2cc(=O)c3c(O)cc(O)cc3o2)cc1,-106,-358,68*,-7,-1,-119
CC(C)(C)OC(=O)N1CCC(NC(=O)c2[nH]cnc2C(=O)Nc2ccccc2)CC1,-2,52*,11,-8,-1,-9
Cc1cccc(C(C)C)c1NC(=O)COC(=O)c1cccc(S(=O)(=O)N2CCc3ccccc3C2)c1,3,60*,20,-14,-7,-14
CS(=O)(=O)N(CC(=O)NCCc1ccccc1)c1cccc([N+](=O)[O-])c1,-24,-26,-8,-2,-11,-9
CCN(CC)CCNC(=O)c1cc(S(=O)(=O)N2CCc3ccccc32)cn1C,nt,9,-15,16,-3,-4
CC1(C)SC2c3ccccc3C(=O)N2[C@@H]1C(=O)NCCCN1CCOCC1 (some centres undefined),-1,10,-11,11,71*,-4
CCOC(=O)CCCCCC(=O)Nc1ccc2c(c1)C(=O)N([C@H](C)CO)C[C@H](C)[C@@H](CN(C)C(=O)Nc1ccccc1)OCCCC[C@@H](C)O2,nt,-3,18,-3,-12,-7
O=[N+]([O-])c1ccc(S(=O)Cc2ccccc2)c([N+](=O)[O-])c1 (centres undefined),97*,96*,86*,-20,29,95*
COc1ccc(O)c(/C=N/NC(=S)Nc2cccc(S(=O)(=O)N(C)C)c2)c1,25,18,2,14,9,90*
Cc1ccc(NS(=O)(=O)c2ccc(NC(=O)C(C)Sc3ccc(Cl)cc3)cc2)c(C)c1 (centres undefined),11,25,-3,17,60*,37
Cc1ccccc1-c1cnc(C(O)c2ccc(F)cc2C)[nH]1 (centres undefined),nt,-7,8,-7,nt,-1
CCOc1ccc(N(CC(=O)N2CCc3ccccc32)S(=O)(=O)c2c(C)noc2C)cc1,20,13,10,-2,47*,-7
Cc1cc(C)cc(N=Cc2ccc([N+](=O)[O-])s2)c1,28,51*,-1,2,-8,10
